# Measurements published in PubChem BioAssay AID1259373 (The Scripps Research Institute Molecular Screening Center, 2018).
# The other results are listed elsewhere or left out. A number with no mark means an inactive call. The rule behind the calls is not given here.
# Assay: signal-interfering artefacts in bead proximity readout – biochemical, AlphaScreen, HTS, counter-screen, dose response (AID 1259373)
# Conditions: AlphaScreen optical interference counterscreen, cell-free
row,Structure (SMILES),IC50 [µM]
1,C[C@@H](OCc1ccccc1)[C@@H]1NC(=O)[C@H]2CN(C(=O)Nc3cccc(F)c3)CCN2C1=O,> 6.48
2,NC(=O)COC(=O)/C=C/c1ccc(I)o1,> 7.27
3,COc1cc(N2CCOCC2)ccc1Nc1cc(Nc2ccccc2-n2cccn2)c(C(F)(F)F)cn1,> 6.48
4,COc1ccc2c(c1)CC(C(=O)Nc1ccc(-c3cn[nH]c3)cc1OCc1ccccc1)CO2 (centres undefined),> 6.48
5,Cc1ccc(NC(=O)COC(=O)CCC(=O)Nc2sc3c(c2C(N)=O)CCC3)cc1F,> 6.95
6,CC[C@@H]1NC(=O)[C@H]2CN(C(=O)NCc3ccccc3)CCN2C1=O,> 6.48
7,CCc1ccc(NC(=O)CS(=O)CC(=O)NCCCc2ccccc2)cc1 (centres undefined),> 6.48
8,c1cc2c(cc1CNc1nc(Nc3ccc(N4CCOCC4)cc3)c3ncn(C4CCCCC4)c3n1)OCO2,> 6.62
9,O=C(Nc1ccc(-c2ccncc2)c(C(F)(F)F)c1)C1COc2ccccc2O1 (centres undefined),> 6.48
10,O=C(Cc1cccs1)N/N=C\C=C\c1ccco1,> 6.48
11,COc1ccc2c(c1)CC(c1nc(Nc3ccc4cnccc4c3)c3ccccc3n1)CO2 (centres undefined),> 6.48
12,CCOc1ccccc1N1CCN(Cc2cc(OC)c(O)c([N+](=O)[O-])c2)CC1,> 6.48
13,C/C(N)=C(/C#N)C(=O)COC(=O)c1c2c(nc3ccccc13)/C(=C/c1ccco1)CC2,> 6.27
14,COc1ccc2c(c1)CC(C(=O)Nc1ccc(-c3cn[nH]c3)cc1OCC(N)=O)CO2 (centres undefined),> 6.48
